Consider 15 compounds from PubChem BioAssay AID602197 (NMMLSC, 2012).

The list shows a part of the results. A number with no mark means an inactive call. Active and inactive are the calls of the source. Rule as the data show it: active = response above about 24%; inactive = the rest.

The assay in a line: yeast V-ATPase proton pumping modulators, confirmation, S. cerevisiae, pH-sensitive GFP, second cherry-pick (AID 602197).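 Also: plate controls were vehicle wells for no effect and positive control wells for full effect.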 The note with it: S. cerevisiae pHLuorin cytosolic pH, V-ATPase proton transport; at 10 µM; active compounds read high.
For the compound `CCC(=O)c1ccc(OCC(=O)Nc2ccc(N3CCCCC3)cc2)cc1`, the response is -1.55%. As to `O=C(NC1CCN(Cc2ccccc2)CC1)c1cc(Br)c(Br)[nH]1`, the response was 2.14%. Consider `CCCc1cc(=O)[nH]c(SCc2ccc(C#N)cc2)n1`, for which the response was 1.04%.

Turning to `N#C/C(C(=O)N1CCOCC1)=C1/SC(Cc2ccc(F)cc2)C(=O)N1c1ccccc1` (stereo not given), the response is 5.79%. As for `O=S(=O)(c1ccc(-c2ccno2)s1)N1CCCCC1`, the response is -6.9%. As for `O=C(C1=C[C@H](C2CC2)C[C@H](OCc2ccc(CO)cc2)O1)N1CCN(Cc2ccccc2)CC1`, the response was 1.94%. With `O=C1c2ccccc2C(=O)N1CCCCCCN1C(=O)c2ccccc2C1=O` the figure was 2.04%; with `Nc1ccc(C(=O)NCc2ccccc2)cc1`, -2.67%; with `CCc1ccc(CNC(=O)CCc2nc(-c3cccs3)no2)cc1`, 2.27%. As for `CCOC(=O)CNC(=O)CSc1nnc(COc2ccc(Cl)cc2)n1CC`, the response was -1.08%. On to `O=C(NCC1CCCCC1)c1cc(S(=O)(=O)N2CCCCC2)ccc1N1CCOCC1`, for which the response was -0.11%. For `O=C1Oc2ccccc2C(=O)/C1=C/c1ccccc1O`, the response is 91.4% (active). As for `COc1ccc(/C=N/NC(=O)c2cccc(C(F)(F)F)c2)cc1`, the figure is -3.87%; as for `Cc1cc(=O)[nH]c(N/N=C/c2c(C)nn(-c3ccccc3Cl)c2Cl)n1`, -0.02%; as for `COC(=O)c1cc(Oc2ccc(S(=O)(=O)N3CCOCC3)cc2[N+](=O)[O-])cc(C(=O)OC)c1`, 0.18%.
